Data: PubChem BioAssay (NCATS)
Inconclusive results are not listed. Where a call stands in place of a potency, no number is given. Activity calls are given as the source filed them. Calls come from the whole dose curve; as a rule, active = well fitted inhibition curve with a large enough effect; inconclusive = small, poorly fitted or top-dose-only effect; inactive = flat fitted curve, though single readings scatter.

What follows are molecules tested against Calcium and integrin-binding protein 1 (Homo sapiens) (UniProt Q99828) (assay: Primary qHTS for Identification of Calcium Integrin Binding Protein 1 (CIB1) Competitor (AID 1508620; note: top concentration of the series differs between compounds)). Conditions: CIB1-GST / FITC-alphaIIb peptide fluorescence polarization; series mostly up to 57.7 µM.
Chain of Calcium and integrin-binding protein 1 (Homo sapiens) (Q99828 whole entry, looked up): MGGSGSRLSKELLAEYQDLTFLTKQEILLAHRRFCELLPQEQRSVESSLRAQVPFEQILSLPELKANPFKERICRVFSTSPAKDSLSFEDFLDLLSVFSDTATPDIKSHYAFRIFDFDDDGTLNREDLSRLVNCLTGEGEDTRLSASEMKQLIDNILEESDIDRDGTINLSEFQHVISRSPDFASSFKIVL
Method in brief: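 Fluorescence polarization competition: GST-tagged CIB1 (1 uM final) preincubated with compound 15 min at room temperature, then FITC-labelled alphaIIb peptide (100 nM final) added. After 15 min at room temperature, polarization read at Ex 480/Em 540.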
For `CC(C)OC(=O)CCCC=CC[C@@H]1[C@H](C=C[C@@H](O)COc2cccc(C(F)(F)F)c2)[C@H](O)C[C@@H]1O`, the Potency was “inactive”. In the case of `CCCCCNC(=O)N1CCC(CN(Cc2ccc(Cl)cc2)Cc2ccc([N+](=O)[O-])s2)C1` (stereo unspecified), the Potency is reported as “inactive”. For `O=C(Nc1cccc(Br)c1)c1cccc(S(=O)(=O)N2CCCCCC2)c1`, the Potency was “inactive”. For `CC(=O)O[C@]1(C(C)=O)CC[C@@H]2[C@@H]3C[C@H](C)C4=CC(=O)CC[C@]4(C)[C@H]3CC[C@@]21C`, the Potency was “inactive”. In the case of `C[C@H](NC(=O)c1sccc1OCc1ccc(Cl)cc1)c1ccccc1`, the Potency is reported as “inactive”. With `O=C(O)c1ccc(-c2cc3cccnc3c(-c3ccc4nonc4c3)n2)cc1` the Potency was “inactive”. In the case of `O=C1Nc2ccc(Cl)cc2C(C#CC2CC2)(C(F)(F)F)O1` (stereo unspecified), the Potency is reported as “inactive”. With `Cc1ccc([C@@H]2O[C@H](CO)[C@@H](O)[C@H](O)[C@@H]2O)cc1Cc1ccc(-c2ccc(F)cc2)s1` the Potency was “inactive”. `COc1ccc2c(Oc3ccc(NC(=O)c4c(C)n(CC(C)(C)O)n(-c5ccccc5)c4=O)nc3)ccnc2c1` was tested, and the Potency was “inactive”. For `O=C(CCCCCCC(=O)Nc1ccccc1)NO`, the Potency was “inactive”. With `O=C(CCN1CCN(C(=O)OCc2cc(Cl)cc(Cl)c2)CC1)c1ccc2[nH]c(=O)oc2c1` the Potency was “inactive”. In the case of `Clc1ccc(-c2nc3sccn3c2C=NOCc2ccc(Cl)c(Cl)c2)cc1`, the Potency is reported as “inactive”. With `Cc1ccc(/C=N/NC(=O)c2ccccc2Oc2ccccc2)o1` the Potency was “inactive”. For `CCc1ccc(OCc2ccccc2C(=O)Nc2ccc3nc(C)cc(N)c3c2)cc1`, the Potency was “inactive”. In the case of `COc1cc(N2CCC(N3CCN(C)CC3)CC2)ccc1Nc1ncnc(Nc2ccccc2S(=O)(=O)C(C)C)n1`, the Potency is reported as “inactive”. For `CS(=O)c1ccc(-c2nc(-c3ccc(F)cc3)c(-c3ccncc3)[nH]2)cc1` (stereo unspecified), the Potency was “inactive”. In the case of `COc1cc(NC(=O)c2ccc(-c3ccc(Cl)cc3)o2)cc(OC)c1`, the Potency is reported as “inactive”. For `O=C1C[C@@H](c2ccc(O)cc2)Oc2cc(O)cc(O)c21`, the Potency was “inactive”. With `COc1cc2ncnc(-n3nc(-c4ccccn4)nc3N)c2cc1OC` the Potency was “inactive”. For `COc1cc2c(cc1OC)CN(CCc1ccc(NC(=O)c3cc(OC)c(OC)cc3NC(=O)c3cnc4ccccc4c3)cc1)CC2`, the Potency was “inactive”. `Cc1c(NC(=O)c2ccc(C(C)(C)C)cc2)cccc1-c1cn(C)c(=O)c(Nc2ccc(C(=O)N3CCOCC3)cc2)n1` was tested, and the Potency was “inactive”. In the case of `CC(C)(C)NC(=O)Nc1cccc(Nc2ncc(F)c(NC(C)(C)CO)n2)c1`, the Potency is reported as “inactive”. For `CCOC(=O)C1=C(N)Oc2ccc(Br)cc2C1C(C#N)C(=O)OCC` (stereo unspecified), the Potency was “inactive”. With `CC1(C)Cc2c(sc(NC(=S)NC(=O)c3ccccc3)c2C(=O)O)CO1` the Potency was “inactive”. With `CN1C[C@H]2c3ccccc3Oc3ccc(Cl)cc3[C@@H]2C1` the Potency was “inactive”. In the case of `COc1ccc(-c2coc3cc(O)ccc3c2=O)cc1`, the Potency is reported as “inactive”. `COc1cccc2c1CCCC2CCCN1CCN(C2CCCCC2)CC1` (stereo unspecified) was tested, and the Potency was “inactive”. For `CON=C(C(=O)N[C@@H]1C(=O)N2C(C(=O)OCOC(=O)C(C)(C)C)=C(C=Cc3scnc3C)CS[C@H]12)c1csc(N)n1`, the Potency was “inactive”. `C[C@H]1[C@H](NC(=O)C(=NOC(C)(C)C(=O)O)c2csc(N)n2)C(=O)N1S(=O)(=O)O` was tested, and the Potency was “inactive”. With `CCOc1ccc(Nc2nc(-c3c(C)nc4ccccn34)cs2)cc1` the Potency was “inactive”. `CCCCCCCCCCCC1=C(O)C(=O)C=C(O)C1=O` was tested, and the Potency was “inactive”. `Cc1[nH]c(C=C2C(=O)Nc3ccc(S(=O)(=O)Cc4c(Cl)cccc4Cl)cc32)c(C)c1C(=O)N1CCC[C@H]1CN1CCCC1` was tested, and the Potency was “inactive”. With `O=C1NC(=O)C(=Cc2ccc3c(c2)OC(F)(F)O3)S1` the Potency was “inactive”. In the case of `O=c1c(-c2ccc(O)cc2)coc2cc(OC3O[C@H](CO)[C@H](O)[C@H](O)[C@H]3O)cc(O)c12` (stereo partly specified), the Potency is reported as “inactive”. In the case of `CC(C)(C)Cn1c(N)nc2ccc(-c3[nH]c(C(C)(C)C)nc3-c3ccc(F)cc3)nc21`, the Potency is reported as “inactive”. With `N#CC1(c2ccc(NC(=O)c3cccnc3NCc3ccncc3)cc2)CCCC1` the Potency was “inactive”.
